# According to article PMC7862700, “An all-to-all approach to the identification of sequence-specific readers for epigenetic DNA modifications on cytosine”:
# Assays:
# Experiment in all cases: DAPPL (digital affinity profiling via proximity ligation, sequencing); 10 mM Tris-HCl pH 7.5, 50 mM NaCl, 1 mM DTT, 4% glycerol, room temperature, 30 min; GST-TFs on glutathione beads, 16-mer random dsDNA library, 0.1% formaldehyde crosslink after washing; high values mean tight binding
# FEV = target: T1, FEV (Homo sapiens, UniProt Q99581 1-238); conditions: protein: recombinant; tags: N-terminal GST; dsDNA, one strand shown
# T1 sequence: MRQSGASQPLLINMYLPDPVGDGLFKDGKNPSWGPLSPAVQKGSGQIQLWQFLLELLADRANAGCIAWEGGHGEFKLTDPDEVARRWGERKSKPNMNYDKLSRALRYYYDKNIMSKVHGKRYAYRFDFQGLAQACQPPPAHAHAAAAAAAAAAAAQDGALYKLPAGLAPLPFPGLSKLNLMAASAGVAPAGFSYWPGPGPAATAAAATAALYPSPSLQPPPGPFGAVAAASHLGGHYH
# Outline: (§1)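 Binding signal is each hexamer's read frequency for a factor divided by its frequency in the tag-only sample. The factors were GST-fused human transcription factors from yeast, captured on glutathione beads, DNA-barcoded and pooled with that sample. Pools were incubated with 200 nmole of a random double-stranded 16-mer DNA library in Tris/NaCl/DTT/glycerol buffer at room temperature for 30 min, then washed, crosslinked with 0.1% formaldehyde, proximity-ligated with BsaI/T4 ligase (1 h, 37 °C), PCR-amplified and sequenced on an Illumina NextSeq500.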
# ETV5 = ETV5 (Homo sapiens, UniProt P41161 1-510); conditions: protein: recombinant; tags: N-terminal GST; dsDNA, one strand shown
# ETV5, sequence (P41161 whole entry): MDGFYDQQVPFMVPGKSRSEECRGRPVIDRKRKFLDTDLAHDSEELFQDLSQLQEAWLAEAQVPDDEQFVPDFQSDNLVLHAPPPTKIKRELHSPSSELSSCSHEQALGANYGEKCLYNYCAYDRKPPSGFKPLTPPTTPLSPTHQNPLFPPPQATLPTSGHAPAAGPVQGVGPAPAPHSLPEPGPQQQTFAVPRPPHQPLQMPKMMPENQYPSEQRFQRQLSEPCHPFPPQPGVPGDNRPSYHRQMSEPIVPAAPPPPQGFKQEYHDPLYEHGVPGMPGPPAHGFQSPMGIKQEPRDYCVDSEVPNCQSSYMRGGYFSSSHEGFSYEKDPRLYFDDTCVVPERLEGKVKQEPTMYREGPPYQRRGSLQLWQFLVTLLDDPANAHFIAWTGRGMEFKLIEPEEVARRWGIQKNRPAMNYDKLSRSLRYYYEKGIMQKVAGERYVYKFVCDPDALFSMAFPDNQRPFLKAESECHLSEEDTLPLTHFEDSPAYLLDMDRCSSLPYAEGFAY
# Outline: as §1
# HSF1 = HSF1 (Homo sapiens, UniProt Q00613 1-529); conditions: protein: recombinant; tags: N-terminal GST; chain copies: 3; dsDNA, one strand shown
# HSF1, sequence (Q00613 whole entry): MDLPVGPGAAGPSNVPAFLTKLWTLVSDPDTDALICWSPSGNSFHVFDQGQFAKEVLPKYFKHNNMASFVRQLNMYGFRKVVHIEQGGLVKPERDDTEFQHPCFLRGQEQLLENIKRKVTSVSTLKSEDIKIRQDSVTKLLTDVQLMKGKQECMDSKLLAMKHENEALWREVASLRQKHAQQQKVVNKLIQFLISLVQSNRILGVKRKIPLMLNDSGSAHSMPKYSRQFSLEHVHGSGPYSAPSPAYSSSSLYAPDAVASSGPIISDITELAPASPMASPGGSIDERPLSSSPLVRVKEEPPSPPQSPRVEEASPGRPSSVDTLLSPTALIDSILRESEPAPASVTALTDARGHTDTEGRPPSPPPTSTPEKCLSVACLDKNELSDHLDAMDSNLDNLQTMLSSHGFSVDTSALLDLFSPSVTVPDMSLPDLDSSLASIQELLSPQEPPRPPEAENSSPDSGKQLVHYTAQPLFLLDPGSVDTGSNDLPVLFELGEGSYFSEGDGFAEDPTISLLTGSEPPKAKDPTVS
# Outline: as §1
# SPIC = target: T2, SPIC (Homo sapiens, UniProt Q8N5J4 1-248); conditions: protein: recombinant; tags: N-terminal GST; dsDNA, one strand shown
# T2 sequence: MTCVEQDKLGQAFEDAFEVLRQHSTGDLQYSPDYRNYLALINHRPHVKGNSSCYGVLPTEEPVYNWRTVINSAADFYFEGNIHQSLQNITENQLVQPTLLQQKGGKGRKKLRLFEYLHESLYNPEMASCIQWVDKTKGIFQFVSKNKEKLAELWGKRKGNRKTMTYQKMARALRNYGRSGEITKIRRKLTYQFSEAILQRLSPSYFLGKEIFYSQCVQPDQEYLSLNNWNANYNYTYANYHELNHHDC
# Outline: as §1
# ELF4 = ELF4 (Homo sapiens, UniProt Q99607 1-663); conditions: protein: recombinant; tags: N-terminal GST; dsDNA, one strand shown
# ELF4, sequence (Q99607 whole entry): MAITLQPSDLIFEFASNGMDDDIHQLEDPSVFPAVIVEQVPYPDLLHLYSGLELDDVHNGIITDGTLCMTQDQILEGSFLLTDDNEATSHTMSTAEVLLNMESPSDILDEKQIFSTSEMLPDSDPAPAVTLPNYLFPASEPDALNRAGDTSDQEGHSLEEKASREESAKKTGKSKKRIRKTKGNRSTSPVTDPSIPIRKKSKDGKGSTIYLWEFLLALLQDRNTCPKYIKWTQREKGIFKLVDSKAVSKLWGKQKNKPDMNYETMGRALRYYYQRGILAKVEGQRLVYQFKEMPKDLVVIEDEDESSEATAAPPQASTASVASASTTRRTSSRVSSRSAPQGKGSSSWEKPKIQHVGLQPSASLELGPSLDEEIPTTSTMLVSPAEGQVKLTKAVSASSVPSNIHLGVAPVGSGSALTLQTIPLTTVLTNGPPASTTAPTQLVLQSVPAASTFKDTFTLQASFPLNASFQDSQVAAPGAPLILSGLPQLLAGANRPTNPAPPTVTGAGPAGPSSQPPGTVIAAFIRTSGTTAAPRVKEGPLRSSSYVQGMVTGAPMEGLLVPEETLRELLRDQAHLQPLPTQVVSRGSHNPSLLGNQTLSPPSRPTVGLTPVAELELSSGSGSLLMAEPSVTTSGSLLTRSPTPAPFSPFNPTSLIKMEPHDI
# Outline: as §1
# ELK4 = target: T3, ELK4 (Homo sapiens, UniProt P28324-2 1-405); conditions: protein: recombinant; tags: N-terminal GST; dsDNA, one strand shown
# T3 sequence: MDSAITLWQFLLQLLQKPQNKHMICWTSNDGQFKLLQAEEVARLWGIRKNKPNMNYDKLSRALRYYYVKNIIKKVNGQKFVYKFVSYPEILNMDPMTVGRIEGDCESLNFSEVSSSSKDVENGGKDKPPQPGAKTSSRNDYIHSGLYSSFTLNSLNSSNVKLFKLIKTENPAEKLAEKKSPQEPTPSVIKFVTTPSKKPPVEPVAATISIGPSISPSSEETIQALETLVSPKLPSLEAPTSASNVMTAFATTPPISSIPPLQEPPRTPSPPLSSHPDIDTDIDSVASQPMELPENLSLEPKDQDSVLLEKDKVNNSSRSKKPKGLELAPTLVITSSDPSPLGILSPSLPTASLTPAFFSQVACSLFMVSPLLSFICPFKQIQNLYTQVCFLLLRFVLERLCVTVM
# Outline: as §1
# ETV2 = target: T4, ETV2 (Homo sapiens, UniProt O00321 1-342); conditions: protein: recombinant; tags: N-terminal GST; dsDNA, one strand shown
# T4 sequence: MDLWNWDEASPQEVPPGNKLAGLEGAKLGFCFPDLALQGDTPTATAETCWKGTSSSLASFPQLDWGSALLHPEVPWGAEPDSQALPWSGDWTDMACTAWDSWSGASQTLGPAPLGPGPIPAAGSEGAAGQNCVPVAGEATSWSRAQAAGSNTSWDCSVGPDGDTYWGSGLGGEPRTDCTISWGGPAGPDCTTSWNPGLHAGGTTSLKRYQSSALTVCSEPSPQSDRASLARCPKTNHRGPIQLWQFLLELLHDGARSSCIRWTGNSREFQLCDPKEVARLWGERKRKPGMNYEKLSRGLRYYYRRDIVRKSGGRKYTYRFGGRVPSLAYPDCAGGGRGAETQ
# Outline: as §1
# ELF3 = target: T5, ELF3 (Homo sapiens, UniProt P78545 1-371); conditions: protein: recombinant; tags: N-terminal GST; dsDNA, one strand shown
# T5 sequence: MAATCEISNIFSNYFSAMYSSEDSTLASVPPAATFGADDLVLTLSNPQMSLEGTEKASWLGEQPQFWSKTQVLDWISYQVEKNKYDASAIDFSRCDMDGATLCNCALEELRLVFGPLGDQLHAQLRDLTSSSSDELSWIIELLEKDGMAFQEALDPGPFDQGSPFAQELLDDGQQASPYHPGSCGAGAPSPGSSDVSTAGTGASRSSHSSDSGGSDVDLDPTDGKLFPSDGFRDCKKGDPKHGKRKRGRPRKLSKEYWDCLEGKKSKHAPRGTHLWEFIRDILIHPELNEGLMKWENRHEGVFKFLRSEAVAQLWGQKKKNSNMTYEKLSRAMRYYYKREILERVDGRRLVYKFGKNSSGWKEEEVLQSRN
# Outline: as §1
# CRX = CRX (Homo sapiens, UniProt O43186 1-299); conditions: protein: recombinant; tags: N-terminal GST; dsDNA, one strand shown
# CRX, sequence (O43186 whole entry): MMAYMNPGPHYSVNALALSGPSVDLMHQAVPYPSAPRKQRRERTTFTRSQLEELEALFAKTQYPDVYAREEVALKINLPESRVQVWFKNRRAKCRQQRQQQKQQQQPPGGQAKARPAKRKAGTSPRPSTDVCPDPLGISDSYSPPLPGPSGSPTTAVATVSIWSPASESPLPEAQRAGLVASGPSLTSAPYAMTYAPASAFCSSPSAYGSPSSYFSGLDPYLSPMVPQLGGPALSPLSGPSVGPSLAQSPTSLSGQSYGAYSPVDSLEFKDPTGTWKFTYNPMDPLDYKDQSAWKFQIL
# Outline: as §1
# ETV1 = ETV1 (Homo sapiens, UniProt P50549 1-477); conditions: protein: recombinant; tags: N-terminal GST; dsDNA, one strand shown
# ETV1, sequence (P50549 whole entry): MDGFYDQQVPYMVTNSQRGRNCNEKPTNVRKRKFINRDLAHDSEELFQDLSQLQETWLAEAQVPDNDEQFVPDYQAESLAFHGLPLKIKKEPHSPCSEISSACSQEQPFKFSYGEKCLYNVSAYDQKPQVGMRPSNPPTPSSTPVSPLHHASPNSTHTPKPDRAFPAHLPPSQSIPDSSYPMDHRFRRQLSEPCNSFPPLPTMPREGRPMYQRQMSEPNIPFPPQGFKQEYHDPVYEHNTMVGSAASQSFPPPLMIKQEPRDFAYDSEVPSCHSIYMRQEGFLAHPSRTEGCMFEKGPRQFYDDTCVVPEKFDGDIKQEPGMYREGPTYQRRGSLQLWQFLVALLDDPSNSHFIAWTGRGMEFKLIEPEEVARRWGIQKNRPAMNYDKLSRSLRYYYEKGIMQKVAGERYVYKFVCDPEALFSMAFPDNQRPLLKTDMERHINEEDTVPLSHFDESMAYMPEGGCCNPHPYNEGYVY
# Outline: as §1
# ERF = target: T6, ERF (Homo sapiens, UniProt P50548 1-548); conditions: protein: recombinant; tags: N-terminal GST; dsDNA, one strand shown
# T6 sequence: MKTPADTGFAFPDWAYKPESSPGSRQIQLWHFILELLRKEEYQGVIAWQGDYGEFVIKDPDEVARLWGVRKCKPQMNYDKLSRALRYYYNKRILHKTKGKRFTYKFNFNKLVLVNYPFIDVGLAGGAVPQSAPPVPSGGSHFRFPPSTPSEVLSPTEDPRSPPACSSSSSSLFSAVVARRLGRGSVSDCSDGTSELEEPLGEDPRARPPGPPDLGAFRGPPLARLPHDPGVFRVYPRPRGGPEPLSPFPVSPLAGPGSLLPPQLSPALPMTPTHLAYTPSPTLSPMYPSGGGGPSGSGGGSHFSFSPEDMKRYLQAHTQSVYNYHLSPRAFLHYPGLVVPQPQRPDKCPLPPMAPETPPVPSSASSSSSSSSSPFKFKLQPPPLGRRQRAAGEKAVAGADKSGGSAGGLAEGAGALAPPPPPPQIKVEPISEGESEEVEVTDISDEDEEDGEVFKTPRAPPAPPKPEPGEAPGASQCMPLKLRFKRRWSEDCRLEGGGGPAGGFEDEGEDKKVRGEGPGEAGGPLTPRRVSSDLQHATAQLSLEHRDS
# Outline: as §1
# ETV3L = target: T7, ETV3L (Homo sapiens, UniProt Q6ZN32 1-361); conditions: protein: recombinant; tags: N-terminal GST; dsDNA, one strand shown
# T7 sequence: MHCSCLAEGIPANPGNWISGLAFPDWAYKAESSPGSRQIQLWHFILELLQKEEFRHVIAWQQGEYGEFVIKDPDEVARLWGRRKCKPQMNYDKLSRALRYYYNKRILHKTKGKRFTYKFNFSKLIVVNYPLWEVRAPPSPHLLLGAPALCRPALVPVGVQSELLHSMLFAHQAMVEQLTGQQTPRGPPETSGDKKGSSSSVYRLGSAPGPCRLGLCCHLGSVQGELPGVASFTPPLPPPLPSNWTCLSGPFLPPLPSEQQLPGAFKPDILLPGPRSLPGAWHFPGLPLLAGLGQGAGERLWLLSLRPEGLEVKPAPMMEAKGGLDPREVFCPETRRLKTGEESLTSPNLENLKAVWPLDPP
# Outline: as §1
# ETS2 = target: T8, ETS2 (Homo sapiens, UniProt P15036 1-469); conditions: protein: recombinant; tags: N-terminal GST; dsDNA, one strand shown
# T8 sequence: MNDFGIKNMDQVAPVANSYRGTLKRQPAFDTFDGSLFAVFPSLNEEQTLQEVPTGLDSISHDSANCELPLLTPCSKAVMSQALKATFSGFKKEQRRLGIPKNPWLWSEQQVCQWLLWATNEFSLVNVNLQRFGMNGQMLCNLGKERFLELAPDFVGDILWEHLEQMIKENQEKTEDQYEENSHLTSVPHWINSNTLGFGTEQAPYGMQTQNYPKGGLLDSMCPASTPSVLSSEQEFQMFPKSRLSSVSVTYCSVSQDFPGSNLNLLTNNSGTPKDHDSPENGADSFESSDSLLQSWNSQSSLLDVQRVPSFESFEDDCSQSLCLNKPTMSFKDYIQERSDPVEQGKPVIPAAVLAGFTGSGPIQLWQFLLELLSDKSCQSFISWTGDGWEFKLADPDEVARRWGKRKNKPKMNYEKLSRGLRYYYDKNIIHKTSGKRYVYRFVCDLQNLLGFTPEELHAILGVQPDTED
# Outline: as §1
# SPDEF = target: T9, SPDEF (Homo sapiens, UniProt O95238 1-335); conditions: protein: recombinant; tags: N-terminal GST; dsDNA, one strand shown
# T9 sequence: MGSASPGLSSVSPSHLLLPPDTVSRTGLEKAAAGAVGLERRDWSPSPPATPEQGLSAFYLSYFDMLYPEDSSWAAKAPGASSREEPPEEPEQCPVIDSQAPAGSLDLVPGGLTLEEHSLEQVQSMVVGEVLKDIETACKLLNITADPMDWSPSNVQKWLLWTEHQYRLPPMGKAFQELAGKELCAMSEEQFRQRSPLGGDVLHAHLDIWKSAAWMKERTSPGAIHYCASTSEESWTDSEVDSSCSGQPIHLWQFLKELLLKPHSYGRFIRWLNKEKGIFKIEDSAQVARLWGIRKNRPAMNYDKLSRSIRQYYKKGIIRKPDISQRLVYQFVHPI
# Outline: as §1
# ETV7 = target: T10, ETV7 (Homo sapiens, UniProt Q9Y603 1-341); conditions: protein: recombinant; tags: N-terminal GST; dsDNA, one strand shown
# T10 sequence: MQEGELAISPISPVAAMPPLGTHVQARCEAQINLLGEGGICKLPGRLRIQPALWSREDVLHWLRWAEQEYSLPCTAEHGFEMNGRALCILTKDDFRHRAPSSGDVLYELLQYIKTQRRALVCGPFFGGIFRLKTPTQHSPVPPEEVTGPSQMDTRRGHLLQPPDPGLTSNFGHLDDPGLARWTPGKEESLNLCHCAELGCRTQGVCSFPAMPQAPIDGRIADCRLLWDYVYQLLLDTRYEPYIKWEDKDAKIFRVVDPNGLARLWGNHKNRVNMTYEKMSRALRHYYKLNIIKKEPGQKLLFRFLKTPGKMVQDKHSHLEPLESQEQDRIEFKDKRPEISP
# Outline: as §1
# ELF5 = target: T11, ELF5 (Homo sapiens, UniProt Q9UKW6-2 1-255); conditions: protein: recombinant; tags: N-terminal GST; dsDNA, one strand shown
# T11 sequence: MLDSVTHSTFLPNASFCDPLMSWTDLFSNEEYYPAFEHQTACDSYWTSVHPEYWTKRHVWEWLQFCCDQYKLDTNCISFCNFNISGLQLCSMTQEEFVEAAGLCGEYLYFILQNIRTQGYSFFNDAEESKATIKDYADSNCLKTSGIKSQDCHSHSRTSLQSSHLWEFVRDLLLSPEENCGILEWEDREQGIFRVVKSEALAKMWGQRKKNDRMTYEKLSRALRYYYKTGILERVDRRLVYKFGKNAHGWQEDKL
# Outline: as §1
# ETV3 = target: T12, ETV3 (Homo sapiens, UniProt P41162-2 1-143); conditions: protein: recombinant; tags: N-terminal GST; dsDNA, one strand shown
# T12 sequence: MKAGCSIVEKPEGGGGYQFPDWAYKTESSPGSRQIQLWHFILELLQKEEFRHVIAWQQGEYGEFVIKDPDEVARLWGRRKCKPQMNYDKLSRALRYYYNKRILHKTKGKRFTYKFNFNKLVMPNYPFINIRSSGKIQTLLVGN
# Outline: as §1
# ETV6 = ETV6 (Homo sapiens, UniProt P41212 1-452); conditions: protein: recombinant; tags: N-terminal GST; dsDNA, one strand shown
# ETV6, sequence (P41212 whole entry): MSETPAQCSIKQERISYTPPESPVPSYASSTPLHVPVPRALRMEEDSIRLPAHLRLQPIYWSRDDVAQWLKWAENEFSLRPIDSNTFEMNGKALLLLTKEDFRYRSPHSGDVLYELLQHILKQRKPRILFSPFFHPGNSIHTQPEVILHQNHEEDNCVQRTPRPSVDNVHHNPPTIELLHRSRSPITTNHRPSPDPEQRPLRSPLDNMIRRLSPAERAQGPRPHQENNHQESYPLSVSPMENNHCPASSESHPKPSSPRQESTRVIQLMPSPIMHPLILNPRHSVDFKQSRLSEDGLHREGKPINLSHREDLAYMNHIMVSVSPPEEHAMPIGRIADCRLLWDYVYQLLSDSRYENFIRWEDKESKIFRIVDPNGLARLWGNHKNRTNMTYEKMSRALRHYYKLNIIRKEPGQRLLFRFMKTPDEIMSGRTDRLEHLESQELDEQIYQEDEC
# Outline: as §1
sequence,measurement,setting,value
ACACTT,binding signal,FEV,"1.68 fold enrichment (6-mer frequency, TF over GST control)"
same,binding signal,ETV5,"1.67 fold enrichment (6-mer frequency, TF over GST control)"
same,binding signal,HSF1,"1.11 fold enrichment (6-mer frequency, TF over GST control)"
same,binding signal,SPIC,"1.71 fold enrichment (6-mer frequency, TF over GST control)"
same,binding signal,ELF4,"1.55 fold enrichment (6-mer frequency, TF over GST control)"
same,binding signal,ELK4,"1.49 fold enrichment (6-mer frequency, TF over GST control)"
same,binding signal,ETV2,"1.58 fold enrichment (6-mer frequency, TF over GST control)"
same,binding signal,ELF3,"1.66 fold enrichment (6-mer frequency, TF over GST control)"
same,binding signal,CRX,"1.16 fold enrichment (6-mer frequency, TF over GST control)"
same,binding signal,ETV1,"1.77 fold enrichment (6-mer frequency, TF over GST control)"
same,binding signal,ERF,"1.51 fold enrichment (6-mer frequency, TF over GST control)"
same,binding signal,ETV3L,"1.64 fold enrichment (6-mer frequency, TF over GST control)"
same,binding signal,ETS2,"1.76 fold enrichment (6-mer frequency, TF over GST control)"
same,binding signal,SPDEF,"1.61 fold enrichment (6-mer frequency, TF over GST control)"
same,binding signal,ETV7,"1.78 fold enrichment (6-mer frequency, TF over GST control)"
same,binding signal,ELF5,"2.02 fold enrichment (6-mer frequency, TF over GST control)"
same,binding signal,ETV3,"1.66 fold enrichment (6-mer frequency, TF over GST control)"
same,binding signal,ETV6,"1.95 fold enrichment (6-mer frequency, TF over GST control)"
